In PubChem BioAssay (NCATS):

Assay: qHTS profiling of the MIPE4 collection as inhibitors of Plasmodium falciparum (HB3) proliferation (AID 743347);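 also: plate controls were DMSO vehicle wells for no effect and artemisinin wells for full effect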
Conditions: P. falciparum HB3 in erythrocytes, SYBR Green DNA, 72 h; at 28.5 µM (top of the series) unless noted
Description: Plasmodium falciparum is a virulent malarial parasite that kills 1-2 million people worldwide each year. Transmitted by mosquitoes, the sporozoite form of the parasite enters the blood stream to infect hepatocytes, where they become merozoites that infect red blood cells (erythrocytes). Within erythrocytes, merozoites begin a […] cycle of growth and division, after which the parasite is released to infect new red blood cells. Gametocytes, which form within erythrocytes as well, circulate in the bloodstream and are ingested by the mosquito, thereby completing the life cycle. To profile malarial isolates for differential chemical responses and to identify inhibitors of malarial growth, an assay that measures P. falciparum growth and replication within erythrocytes was employed. This assay uses a DNA binding fluorescent dye (SYBR Green) to detect parasite DNA following cell lysis. Because mature erythrocytes lack DNA, only Plasmodium-derived DNA is detected.
The SYBR Green viability assay was adapted from a method described previously (Plouffe et al., 2008). For screening 3 ul culture medium was dispensed into 1536 well black clear bottom plates (Aurora Biotechnologies) using a Multidrop Combi (Thermo Fisher Scientific Inc.), 23 nL compounds in DMSO were added by a pin tool (Kalypsys), and 5 ul of erythrocytes infected with P. falciparum (0.3% parasitemia, 2.5% hematocrit final concentration) were added. The plates were incubated at 37 C in a humidified incubator in 5% CO2 for 72 h, and 2 ul lysis buffer (20 mM Tris HCl, 10 mM EDTA, 0.16% saponin, 1.6% triton X, 10X SYBR Green I supplied as 10,000X […] by Invitrogen) was added to each well. The plates were mixed for 25 sec with gentle shaking and incubated overnight at room temperature in the dark. The following morning, fluorescence intensity at 485(14) nm excitation and 535(25) nm emission wavelengths was measured on an EnVision (Perkin Elmer) plate reader. Plate reads were normalized relative to the control inhibitor (0.29 uM artemisinin) and vehicle (DMSO) wells present on each plate and then corrected by an algorithm using vehicle-only control plates at the beginning and end of the compound plate stack.
Compound `CCN(CCO)CCCOc1ccc2c(Nc3cc(CC(=O)Nc4cccc(F)c4)[nH]n3)ncnc2c1` has a growth, % of control of 6.77%. Compound `CC(C)c1onc(-c2c(Cl)cccc2Cl)c1COc1ccc(C=Cc2cccc(C(=O)O)c2)c(Cl)c1` has a growth, % of control of 67.3%. In the case of `C[C@H]1O[C@@H](n2cc(F)c(=O)[nH]c2=O)[C@H](O)[C@H]1O`, the growth, % of control is reported as 53%. Work on `CC1(C)C(N(O)C(=O)Nc2ccc(Cl)cc2)N(c2ccc(Cl)cc2)C(=O)N1CC(=O)NN=CC=Cc1ccc([N+](=O)[O-])o1` (stereo not given) yielded a growth, % of control of 7.55%. Compound `CCOC(=O)[C@H]1O[C@H]1C(=O)N[C@@H](CC(C)C)C(=O)NCCC(C)C` has a growth, % of control of 4.47%. For `CC(O)=C(C#N)C(=O)Nc1ccc(C(F)(F)F)cc1`, the growth, % of control was 83.8%. Work on `Cc1ccc(C(=O)N(CCCN)[C@@H](c2nc3cc(Cl)ccc3c(=O)n2Cc2ccccc2)C(C)C)cc1` yielded a growth, % of control of 6.88%. Compound `CCCCC(C=O)NC(=O)C(CC(C)C)NC(=O)OCc1ccccc1` (stereo not given) has a growth, % of control of 4.08%. In the case of `N#CC(=C1Nc2ccccc2S1)c1ccnc(OCc2ccc(CN3CCOCC3)cc2)n1`, the growth, % of control is reported as 10.8%. Work on `CO[C@H]1/C=C\O[C@@]2(C)Oc3c(C)c(O)c4c(O)c(c5c(nc6cc(C)ccn65)c4c3C2=O)NC(=O)C(C)=CC=C[C@H](C)[C@H](O)[C@@H](C)[C@@H](O)[C@@H](C)[C@H](OC(C)=O)[C@H]1C` yielded a growth, % of control of 5.21%. `CCC=CC[C@H]1C(=O)CC[C@@H]1CC(=O)OC` gave a growth, % of control of 79.8%. Work on `Nc1ccn([C@@H]2O[C@H](CO)[C@@H](O)[C@H]2O)c(=O)n1` yielded a growth, % of control of 108%. Work on `COc1cc2c(cc1Cc1cccc(Cl)c1F)c(=O)c(C(=O)O)cn2[C@H](CO)C(C)C` yielded a growth, % of control of 3.89%. In the case of `FC(F)(F)c1ccc(C=Cc2nc(COc3ccc(CCCCn4ccnn4)cc3)co2)cc1`, the growth, % of control is reported as 83.1%. Work on `N#Cc1c(N(CC(=O)O)CC(=O)O)sc(C(=O)O)c1CC(=O)O` yielded a growth, % of control of 105%. Compound `C[C@@H](NC(=O)c1ncnc(N)c1Cl)c1ncc(C(=O)Nc2cc(C(F)(F)F)c(Cl)cn2)s1` has a growth, % of control of 60.9%. `Cn1c(=O)c(-c2c(Cl)cccc2Cl)cc2cnc(Nc3cccc(C(=O)O)c3)nc21` showed a growth, % of control of 15.5%. Compound `CON(C)C(=O)N1N=C(c2cc(F)ccc2F)S[C@]1(CCCN)c1ccccc1` has a growth, % of control of 8.3%. With `NC[C@H]1O[C@H](O[C@@H]2[C@@H](O)[C@@H](O[C@H]3O[C@H](CO)[C@@H](O)[C@H](N)[C@@H]3O)[C@H](N)C[C@@H]2N)[C@H](O)[C@@H](O)[C@H]1O` the growth, % of control was 66.9%. In the case of `CCC(=C(CC)c1ccc(O)cc1)c1ccc(O)cc1`, the growth, % of control is reported as 90.8%. `CCCCCCOC(=O)N=C(N)c1ccc(NCc2nc3cc(C(=O)N(CCC(=O)OCC)c4ccccn4)ccc3n2C)cc1` gave a growth, % of control of 7.43%. Compound `O=C(Nc1ccc(OC(F)(F)F)cc1)c1sccc1NCc1ccnc2ccccc12` has a growth, % of control of 67.5%. Compound `CCCCC[C@H](O)C=C[C@H]1[C@H](O)CC(=O)[C@H]1CCCCCCC(=O)O` has a growth, % of control of 103%. With `CC(C)(CO)[C@@H](O)C(=O)NCCC(=O)O` the growth, % of control was 102%. `CC1CCN(c2cc(N3CCN(C)CC3)ccc2NC(=O)c2cc(C#N)c[nH]2)CC1` gave a growth, % of control of 50.4%. For `CC1C(=O)OC2C(O)C34C5CC(C(C)(C)C)C36C(OC(=O)C6O)OC4(C(=O)O5)C12O` (stereo not given), the growth, % of control was 83.4%. For `CC(C)Oc1cc(Nc2nc(N[C@@H](C)c3ccc(F)cn3)ncc2Cl)[nH]n1`, the growth, % of control was 14.7%. `CSc1cccc(Nc2ncc3cc(-c4c(Cl)cccc4Cl)c(=O)n(C)c3n2)c1` gave a growth, % of control of 9.92%. In the case of `CN1CC(=O)N2C(Cc3c([nH]c4ccccc34)[C@H]2c2ccc3c(c2)OCO3)C1=O` (stereo not given in full), the growth, % of control is reported as 11.5%. `COc1ccc(CCC(=O)Nc2nc3ccc(Cl)cc3s2)cc1OC` gave a growth, % of control of 28.3%. Compound `CN(C)N=Nc1nc[nH]c1C(N)=O` has a growth, % of control of 61.9%. Work on `Cc1ccccc1-n1c(Cn2nc(-c3cccc(O)c3)c3c(N)ncnc32)nc2cccc(C)c2c1=O` yielded a growth, % of control of 9.11%. `O=C(c1ccc(C=Cc2n[nH]c3ccccc23)cc1)N1CCNCC1` gave a growth, % of control of 6.97%. `C[C@H]1[C@H](O)O[C@@H]2O[C@@]3(C)CC[C@@H]4[C@H](C)CC[C@@H]1[C@@]24OO3` gave a growth, % of control of 11.1%. In the case of `NS(=O)(=O)c1ccc(Nc2nc(OCC3CCCCC3)c3[nH]cnc3n2)cc1`, the growth, % of control is reported as 11%. Compound `NC(=O)c1nnn(Cc2cc(Cl)c(C(=O)c3ccc(Cl)cc3)c(Cl)c2)c1N` has a growth, % of control of 6.97%. For `CCNC(=O)CCCC=CC[C@@H]1[C@H](C=CC(O)CCc2ccccc2)[C@@H](O)C[C@@H]1O` (stereo not given in full), the growth, % of control was 74.9%. Work on `CCN1CCN(c2ccc(Nc3cc(N(C)C(=O)Nc4c(Cl)c(OC)cc(OC)c4Cl)ncn3)cc2)CC1` yielded a growth, % of control of 2.41%. Compound `C[C@@H]1CCO[C@H]2Cn3cc(C(=O)NCc4ccc(F)cc4F)c(=O)c(O)c3C(=O)N12` has a growth, % of control of 62.8%. Compound `COc1cc2c(cc1OC)[C@@H]1Cc3ccc(OC)c(OC)c3CN1CC2` has a growth, % of control of 11.1%.
